The values that follow come from PubChem BioAssay (EPA / NIEHS).

The nature of assay [1]: BSK_MyoF_SRB: Viability Assessment in the BioMAP Diversity Plus: MyoF Assay (AID 2284267).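 Further: total protein by SRB absorbance in parallel cultures as cytotoxicity measure; cells assessed 24 h after compound addition.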 The settings on record: primary human lung fibroblasts. In short, it runs like this:
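Lung fibroblast cultures, 24 h post-dose; fix 10% TCA, stain 0.1% SRB, read 560 nm. Signal = total protein as cytotoxicity measure; fitted relative to DMSO negative control.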

Read-out in assay [2]: Matrix Metallopeptidase 1 (MMP1), MMP1 (gene 4312)
Nature of the assay: BSK_MyoF_MMP1: BioMAP Diversity Plus: MyoF Assay for Matrix Metallopeptidase 1 (MMP1) Biomarker Activity (AID 2284268). The settings on record: primary human lung fibroblasts. In short, it runs like this: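 MMP1 measured by ELISA 24 h after dosing primary human lung fibroblasts; cytotoxicity checked in parallel cultures by sulforhodamine B total-protein staining read at 560 nm.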

Read-out in assay [3]: TIMP metallopeptidase inhibitor 1 (TIMP1), TIMP1 (gene 7076)
Nature of the assay: BSK_MyoF_TIMP1: BioMAP Diversity Plus: MyoF Assay for TIMP metallopeptidase inhibitor 1 (TIMP1) Biomarker Activity (AID 2284269). To be noted: primary human lung fibroblasts. In short, it runs like this: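 ELISA read-out of TIMP-1 from primary human lung fibroblast cultures 24 h after compound dosing; gain of signal relative to DMSO vehicle baseline defines activity.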

Read-out in assay [4]: Matrix Metallopeptidase 1 (MMP1), MMP1 (gene 4312)
Nature of the assay: BSK_BF4T_MMP1: BioMAP Diversity Plus: BF4T Assay for Matrix Metallopeptidase 1 (MMP1) Biomarker Activity (AID 2284270). To be noted: primary human bronchial epithelial cells with fibroblasts. In short, it runs like this: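 MMP-1 quantified by ELISA in primary human bronchial epithelial/dermal fibroblast co-cultures, 24 hours post-dosing, with DMSO as baseline; parallel sulforhodamine B staining (560 nm) tracks overt cytotoxicity.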

Read-out in assay [5]: Matrix Metallopeptidase 3 (MMP3), MMP3 (gene 4314)
The assay can be described thus: BSK_BF4T_MMP3: BioMAP Diversity Plus: BF4T Assay for Matrix Metallopeptidase 3 (MMP3) Biomarker Activity (AID 2284271). The settings on record: primary human bronchial epithelial cells with fibroblasts. The method, boiled down:
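MMP-3 level read by ELISA after 24 h chemical exposure of bronchial epithelial cell/dermal fibroblast co-cultures, fitted upward relative to DMSO. Parallel cultures stained with 0.1% SRB after TCA fixation gauge overt cytotoxicity.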

Read-out in assay [6]: Plasminogen Activator Inhibitor-1 (PAI1), SERPINE1 (gene 5054)
The assay can be described thus: BSK_BF4T_PAI1: BioMAP Diversity Plus: BF4T Assay for Plasminogen Activator Inhibitor-1 (PAI1) Biomarker Activity (AID 2284273). To be noted: primary human bronchial epithelial cells with fibroblasts. The method, boiled down: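 PAI-1 levels quantified by ELISA 24 h post-dosing in bronchial epithelial cell plus dermal fibroblast cultures. Signal gain referenced to DMSO baseline. Sulforhodamine B total-protein staining of parallel wells checked cytotoxicity.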

Assay [7] can be described thus: BSK_BF4T_SRB: Viability Assessment in the BioMAP Diversity Plus: BF4T Assay (AID 2284274). The settings on record: primary human bronchial epithelial cells with fibroblasts. In short, it runs like this: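 Cytotoxicity measured as total protein: cells fixed with 10% TCA, stained with 0.1% SRB, read at 560 nm. Bronchial epithelial/dermal fibroblast co-culture, 24 h after dosing, with positive-direction fitting relative to DMSO.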

Read-out in assay [8]: Interleukin-8 (IL8), CXCL8 (gene 3576)
The assay can be described thus: BSK_IMphg_IL8: BioMAP Diversity Plus: IMphg Assay for Interleukin-8 (IL8) Biomarker Activity (AID 2284277). The settings on record: primary human endothelial cells with macrophages. In short, it runs like this: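 IL-8 levels were measured by ELISA 24 h after dosing in primary human venular endothelial cell–macrophage cultures, referenced to DMSO; parallel SRB staining monitored overt cytotoxicity.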

Read-out in assay [9]: Intercellular Adhesion Molecule 1 (ICAM1), ICAM1 (gene 3383)
Nature of the assay: BSK_BE3C_ICAM1: BioMAP Diversity Plus: BE3C Assay for Intercellular Adhesion Molecule 1 (ICAM1) Biomarker Activity (AID 2284278).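 Further: cell-surface ICAM-1 protein level quantified by ELISA.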 To be noted: primary human bronchial epithelial cells. The method, boiled down:
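ELISA read-out of ICAM-1 on human lung bronchial epithelial primary cells, 24 h post-dosing; positive-direction curve fit, DMSO = baseline. SRB total-protein staining of parallel cultures flagged overt cytotoxicity.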

Read-out in assay [10]: Interferon-inducible T-cell alpha chemoattractant (ITAC), CXCL11 (gene 6373)
The assay can be described thus: BSK_BE3C_ITAC: BioMAP Diversity Plus: BE3C Assay for Interferon-inducible T-cell alpha chemoattractant (ITAC) Biomarker Activity (AID 2284279). To be noted: primary human bronchial epithelial cells. The method, boiled down:
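ELISA read-out of I-TAC after 24 h chemical dosing of human lung primary bronchial epithelial cells; gain-of-signal fit vs DMSO baseline. Parallel SRB total-protein staining (0.1% SRB, 10% TCA fixation, 560 nm) assessed cytotoxicity.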

Read-out in assay [11]: Interleukin-8 (IL8), CXCL8 (gene 3576)
The assay can be described thus: BSK_BE3C_IL8: BioMAP Diversity Plus: BE3C Assay for Interleukin-8 (IL8) Biomarker Activity (AID 2284280). To be noted: primary human bronchial epithelial cells. In short, it runs like this: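 Primary human bronchial epithelial cells (BE3C system) were exposed to test chemical for 24 h, and IL-8 levels were then measured by ELISA. Activity was fitted in the positive (gain-of-signal) direction against a DMSO negative-control baseline.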

Read-out in assay [12]: Epidermal growth factor receptor (EGFR), EGFR (gene 1956)
Nature of the assay: BSK_BE3C_EGFR: BioMAP Diversity Plus: BE3C Assay for Epidermal growth factor receptor (EGFR) Biomarker Activity (AID 2284281). The settings on record: primary human bronchial epithelial cells. The method, boiled down: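 Human primary bronchial epithelial cells were exposed to compound for 24 h, and cell-surface EGFR was then quantified by ELISA. Activity was fitted in the positive direction against the DMSO vehicle baseline.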

Read-out in assay [13]: KRT18 (gene 3875)
Nature of the assay: BSK_BE3C_Keratin818: BioMAP Diversity Plus: BE3C Assay for Keratin 818 Biomarker Activity (AID 2284282). To be noted: primary human bronchial epithelial cells. In short, it runs like this: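 ELISA read-out of Keratin 8/18 in BE3C human bronchial epithelial cultures, 24 h post-dosing; positive-direction fit vs DMSO baseline.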

Read-out in assay [14]: Matrix Metallopeptidase 9 (MMP9), MMP9 (gene 4318)
Nature of the assay: BSK_BE3C_MMP9: BioMAP Diversity Plus: BE3C Assay for Matrix Metallopeptidase 9 (MMP9) Biomarker Activity (AID 2284283). The settings on record: primary human bronchial epithelial cells. In short, it runs like this: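 Cells were dosed, incubated 24 h, then assayed for MMP-9 by ELISA; activity was fitted upward against DMSO. The system used human lung primary bronchial epithelial cells, with SRB total-protein staining run alongside for cytotoxicity.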

Read-out in assay [15]: Plasminogen activator inhibitor-1 (PAI1), SERPINE1 (gene 5054)
Nature of the assay: BSK_CASM3C_PAI1: BioMAP Diversity Plus: CASM3C Assay for Plasminogen activator inhibitor-1 (PAI1) Biomarker Activity (AID 2284284). To be noted: primary human coronary artery smooth muscle cells.

Read-out in assay [16]: Monocyte Chemoattractant Protein-1 (MCP1), CCL2 (gene 6347)
The assay can be described thus: BSK_hDFCGF_MCP1: BioMAP Diversity Plus: hDFCGF Assay for Monocyte Chemoattractant Protein-1 (MCP1) Biomarker Activity (AID 2284285). To be noted: primary human foreskin fibroblasts. In short, it runs like this: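 MCP-1 ELISA readout was taken 24 hours after dosing primary human dermal fibroblasts in the hDFCGF system, with DMSO as baseline. Parallel sulforhodamine B staining of total protein tracked overt cytotoxicity.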

Read-out in assay [17]: Vascular cell adhesion molecule 1 (VCAM1), VCAM1 (gene 7412)
Nature of the assay: BSK_IMphg_VCAM1: BioMAP Diversity Plus: IMphg Assay for Vascular cell adhesion molecule 1 (VCAM1) Biomarker Activity (AID 2284286). The settings on record: primary human endothelial cells with macrophages. In short, it runs like this:
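ELISA read-out of VCAM-1 on venular endothelial cell/macrophage co-cultures at 24 h post-treatment, with DMSO as baseline and positive-direction fitting. Parallel sulforhodamine B total-protein staining (560 nm) served as the overt cytotoxicity measure.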

Read-out in assay [18]: Tissue plasminogen activator (tPA), PLAT (gene 5327)
Nature of the assay: BSK_BF4T_tPA: BioMAP Diversity Plus: BF4T Assay for Tissue plasminogen activator (tPA) Biomarker Activity (AID 2284272). To be noted: primary human bronchial epithelial cells with fibroblasts. The method, boiled down:
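tPA level quantified by ELISA at 24 h post-treatment in bronchial epithelial/dermal fibroblast co-cultures, gain of signal scored against DMSO baseline. Parallel cultures stained with 0.1% SRB (560 nm) to flag overt cytotoxicity.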

Read-out in assay [19]: urokinase Plasminogen Activator (uPA), PLAU (gene 5328)
The assay can be described thus: BSK_BF4T_uPA: BioMAP Diversity Plus: BF4T Assay for urokinase Plasminogen Activator (uPA) Biomarker Activity (AID 2284275). To be noted: primary human bronchial epithelial cells with fibroblasts. In short, it runs like this:
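uPA levels measured by ELISA at 24 hours in BF4T cultures (bronchial epithelial cells plus dermal fibroblasts) and compared with DMSO; cytotoxicity tracked in parallel cultures by sulforhodamine B staining.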

Some structures have more than one record in an assay (separate samples or runs), and their calls can disagree. Activity calls are given as the source filed them. How the source made its calls: active means hit-call score of the fitted dose curve at least 0.9, where 1 is the maximum; inactive means score below 0.9.

In the case of `NC(=O)C(F)(F)C(F)(F)C(F)(F)C(F)(F)F`, the result in assay [1], in assay [2], in assay [3], in assay [4], in [5] and in assay [6] was inactive. In addition, the result in assay [7], in [8], in assay [9], in assay [10], in [11] and in [12] was inactive. For the same compound, the result in [13], in assay [14], in assay [15], in assay [16] and in [17] was inactive.
Consider `Oc1ccc(Nc2ccccc2)cc1`, for which the result in [1], in [2] and in assay [3] was inactive.
On to `FC(F)(F)C(F)(F)C(F)(F)C(F)(F)C(F)(F)C(F)(F)CCS`, for which the result in assay [1], in assay [2], in [3], in assay [4], in assay [5] and in assay [18] was inactive. Moreover, the result in assay [6], in assay [7], in assay [8], in assay [9], in assay [10] and in assay [11] was inactive. Besides, the outcome in [12], in assay [13], in [14], in assay [15], in assay [16] and in [17] was inactive. Moreover, the concentration at half-maximal activity (AC50) (usually the concentration giving half of the maximal activity seen) in [8] was 0.876 µM (active).
For the compound `O[Si](c1ccccc1)(c1ccccc1)c1ccccc1`, the concentration at half-maximal activity (AC50) was 23.8 µM (active) in [1] and 13.9 µM (active) in [2]. For the same compound, in [3], the result was inactive.
In the case of `C=CC/C=C/C/C=C/C/C=C/C`, the result in assay [1], in assay [2] and in [3] was inactive.
For the compound `CCc1ccc(C(c2ccc(CC)cc2)C(Cl)Cl)cc1`, the values for the concentration at half-maximal activity (AC50) in assay [1] and in assay [2] were 25.7 µM (active) and 8.65 µM (active), respectively. For the same compound, in [3], the result was inactive.
For the compound `O=C(O)C(F)(OC(F)(F)C(F)(OC(F)(F)C(F)(F)C(F)(F)F)C(F)(F)F)C(F)(F)F` (stereo not given), the result in assay [1], in [2], in assay [3], in [4], in assay [5] and in assay [6] was inactive. In addition, the result in assay [7], in [8], in assay [9], in [10], in assay [11] and in assay [12] was inactive. The result in assay [13], in [14], in [15], in assay [16] and in assay [17] was inactive. Besides, in assay [11], the half-maximal activity concentration (AC50) is 0.025 µM (active).
On to `FC(F)(F)C(F)(F)C(F)(F)C(F)(F)C(F)(F)C(F)(F)C(F)(F)C(F)(F)CCS`, for which the outcome in assay [1], in assay [2], in assay [3], in assay [4], in assay [5] and in assay [6] was inactive. The outcome in assay [7], in assay [19], in [8], in assay [9], in assay [10] and in [11] was inactive. In addition, the outcome in assay [12], in [13], in assay [14], in assay [15], in assay [16] and in assay [17] was inactive. In addition, the AC50 in [16] is 1.2 µM (active).
